In PubChem BioAssay (NCI):
This is part of a sample that, as a whole, favours compounds with a hit. Of some 83,000 tested, about 20% had one in any assay.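 Method: cells in 96-well plates; compound added at one concentration; 48 h incubation; percent growth measured; values under 10 scored active.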 Unmarked numbers belong to inactive results. The source made the active and inactive calls.

How the values were obtained:
Experiment in all cases: NCI-60 one-dose screen, 48 h (100 = growth as untreated, 0 = no growth, -100 = all killed)
Settings in all cases: 10 µM unless noted
SR leukemia = tested on: SR leukemia
RPMI-8226 leukemia = tested on: RPMI-8226 leukemia
OVCAR-8 ovarian = tested on: OVCAR-8 ovarian
OVCAR-5 ovarian = tested on: OVCAR-5 ovarian
OVCAR-4 ovarian = tested on: OVCAR-4 ovarian
SK-OV-3 ovarian = tested on: SK-OV-3 ovarian
IGROV1 ovarian = tested on: IGROV1 ovarian
OVCAR-3 ovarian = tested on: OVCAR-3 ovarian
NCI/ADR-RES ovarian = tested on: NCI/ADR-RES ovarian
T-47D breast = tested on: T-47D breast
BT-549 breast = tested on: BT-549 breast
MDA-MB-435 melanoma = tested on: MDA-MB-435 melanoma
SW-620 colon = tested on: SW-620 colon
MCF7 breast = tested on: MCF7 breast
HCT-116 colon = tested on: HCT-116 colon
HCC-2998 colon = tested on: HCC-2998 colon
KM12 colon = tested on: KM12 colon
HS 578T breast = tested on: HS 578T breast

SMILES	growth (SR leukemia)	growth (RPMI-8226 leukemia)	growth (OVCAR-8 ovarian)	growth (OVCAR-5 ovarian)	growth (OVCAR-4 ovarian)	growth (SK-OV-3 ovarian)	growth (IGROV1 ovarian)	growth (OVCAR-3 ovarian)	growth (NCI/ADR-RES ovarian)	growth (T-47D breast)	growth (BT-549 breast)	growth (MDA-MB-435 melanoma)	growth (SW-620 colon)	growth (MCF7 breast)	growth (HCT-116 colon)	growth (HCC-2998 colon)	growth (KM12 colon)	growth (HS 578T breast)
CC(=O)N/C(=C1/OC(C(O)C(O)C(O)CO)CN1C)[P+](c1ccccc1)(c1ccccc1)c1ccccc1 (centres undefined)	95.3%	99.7%	102%	99.5%	97.2%	93.8%	101%	112%	101%	103%	102%	103%	104%	92.8%	100%	97.7%	103%	
O=C(/C=C/C12c3ccccc3C(c3ccccc31)C1C(=O)NC(=O)C12)c1ccccn1 (centres undefined)	-8.33% (active)	-27.6% (active)	1.98% (active)	21%	35.3%	5.83% (active)	-12.3% (active)		11.3%	9.45% (active)	11%	-23.7% (active)	-1.62% (active)	10.4%	-65% (active)	16.5%		40.1%
COc1ccc2c(O)c(/C=C3\N=Nc4ccccc43)oc2c1C[C@H]1CCNC[C@H]1F	-23.4% (active)	60.4%	61%	35.4%	57.6%	69%	62.7%	66.4%	82.4%	83.3%	71.2%	35.4%	15.6%		26.7%	49.7%	2.5% (active)	
O=C(/C=C/c1ccc(Br)cc1)c1ccc(-n2cc(CN3CCN(c4cc5c(cc4F)c(=O)c(C(=O)O)cn5C4CC4)CC3)nn2)cc1	16.6%	34.2%	79%	99.5%	91.4%	78.4%	74.2%		102%	80%	81.3%	86.6%	95.5%	64.8%	7.82% (active)	98.5%		83.6%
COc1cc(-c2nc(SCCC(C)C)nc(N3CCOCC3)c2C#N)cc(OC)c1OC	-10.1% (active)	90.3%	43.1%	102%	-25.2% (active)	88.6%	79.6%	-33.3% (active)	79%	13.9%	79.9%	85.6%	27.7%	58.9%	5.13% (active)	91.7%	38%	
Cc1ccc2nc(Cl)c(Cn3nnnc3SCc3ccccc3)cc2c1	80%	93.1%	97.3%	94.3%	86.9%	97.7%	95.4%	105%	86.1%	84.6%	92.3%	103%	96.1%	87.9%	89.5%	111%	101%	
CC(C)CN1CC(C(=O)Nc2ccc3c(c2)-c2ccccc2C3)CC1=O (centres undefined)	63.4% [50 µM]	55% [50 µM]	48.5% [50 µM]	69.8% [50 µM]	71.2% [50 µM]	74.6% [50 µM]	67.9% [50 µM]	75.6% [50 µM]	67.7% [50 µM]	61.5% [50 µM]	65% [50 µM]	90.2% [50 µM]	93.3% [50 µM]	52.9% [50 µM]	64.1% [50 µM]	64.4% [50 µM]	74% [50 µM]	
Cc1ccc(C(=O)c2ccc(CC(=O)N/N=C/c3ccc(O)cc3O)n2C)cc1	17.3%	48.4%	48.4%	63.4%	20.7%	45.1%	41.7%	37.2%	34.6%	50.2%	50.8%	63.1%	42.2%		34.9%	59.6%	36.1%	
COc1ccc(-c2cc(-c3cc(OC)c(OC)c(OC)c3)c(C#N)c(=O)n2CCCCCC(=O)NO)cc1	78.2%	72.8%	87%	108%	100%	122%	101%	101%	96.1%	71.7%	99.5%	98.2%	101%	89%	88%	110%	93.4%	
